According to the supplement of paper PMC6555819:

Tests used:
Test in all cases: PBM binding z-score (relative to random genomic background probes); higher = stronger binding; sequences stand for … in GC…GCGATTGACAGCGTAGAATGAAGG
[1] = tested on: LXRa:RXRa (NR concentration 270 nM, RXRa partner concentration 90 nM)
Outline: (§1)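 Probes were double-stranded and carried 34-nt variable regions with direct-repeat seeds, single-nucleotide variants, half-site ablations and random human genomic background sequences, printed on custom Agilent 4×180K protein-binding microarrays. Arrays were incubated 1 h with ligand-free nuclear receptor dimers in PBS pH 7.4, 2% milk, 0.02% Triton X-100, 1 mM DTT, 0.2 mg/mL BSA and 0.4 mg/ml salmon testes DNA. Antibodies against each partner (one per run) detected binding, and scanned fluorescence was regression-normalized. Binding z-scores use the random background probes as reference.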

[2] = tested on: LXRa homodimer (NR concentration 270 nM)
Outline: as §1

[3] = tested on: LXRb homodimer (NR concentration 270 nM)
Outline: as §1

[4] = tested on: PPARg:RXRa (NR concentration 180 nM, RXRa partner concentration 90 nM)
Outline: as §1

[5] = tested on: PPARg:RXRa 270nM:90nM, anti-RXR (NR concentration 270 nM, RXRa partner concentration 90 nM)
Outline: as §1

[6] = tested on: PPARg:RXRa 30nM:10nM, anti-RXR (NR concentration 30 nM, RXRa partner concentration 10 nM)
Outline: as §1

[7] = tested on: PPARg:RXRa 90nM:30nM, anti-RXR (NR concentration 90 nM, RXRa partner concentration 30 nM)
Outline: as §1

[8] = tested on: PPARg:RXRa DBDmut IVT, anti-RXR (DBD mutation: RXRa K156A/R161A, NR concentration 270 nM, RXRa partner concentration 90 nM)
Outline: as §1

[9] = tested on: PPARg:RXRa IVT, anti-PPARg (NR concentration 270 nM, RXRa partner concentration 90 nM)
Outline: as §1

[10] = tested on: PPARg DBDmut IVT, anti-PPARg (DBD mutation: PPARg1 K132A/R137A, NR concentration 270 nM)
Outline: as §1

[11] = tested on: PPARg homodimer (NR concentration 180 nM)
Outline: as §1

[12] = tested on: PXR:RXRa (NR concentration 270 nM, RXRa partner concentration 90 nM)
Outline: as §1

[13] = tested on: PXR homodimer (NR concentration 270 nM)
Outline: as §1

[14] = tested on: RARa:RXR (NR concentration 270 nM, RXRa partner concentration 90 nM)
Outline: as §1

[15] = tested on: RARa homodimer (NR concentration 270 nM)
Outline: as §1

[16] = tested on: RARb:RXRa (NR concentration 270 nM, RXRa partner concentration 90 nM)
Outline: as §1

[17] = tested on: RARb homodimer (NR concentration 270 nM)
Outline: as §1

[18] = tested on: PPARg DBDmut:RXRa IVT, anti-PPARg (DBD mutation: PPARg1 K132A/R137A, NR concentration 270 nM, RXRa partner concentration 90 nM)
Outline: as §1

[19] = tested on: PPARa:RXRa (NR concentration 270 nM, RXRa partner concentration 90 nM)
Outline: as §1

| Sequence | PBM binding z-score [1] | PBM binding z-score [2] | PBM binding z-score [3] | PBM binding z-score [4] | PBM binding z-score [5] | PBM binding z-score [6] | PBM binding z-score [7] | PBM binding z-score [8] | PBM binding z-score [9] | PBM binding z-score [10] | PBM binding z-score [11] | PBM binding z-score [12] | PBM binding z-score [13] | PBM binding z-score [14] | PBM binding z-score [15] | PBM binding z-score [16] | PBM binding z-score [17] | PBM binding z-score [18] | PBM binding z-score [19] |
| --- | --- | --- | --- | --- | --- | --- | --- | --- | --- | --- | --- | --- | --- | --- | --- | --- | --- | --- | --- |
| CGAACTAGGTCAAGGGACAGTGAAAGGCGACGTA | 2.17 | -0.308 | -0.604 | 8.6 | 7.25 | 5.85 | 7.35 | 7.79 | 8.18 | 0.0336 | 1.42 | 0.929 | -0.504 | 1.71 | 0.0645 | 3.92 | 2.99 |  |  |
| GGAACGAGGTCATTCGAGTTGATAGCATGGCGAT | 6.43 | 1.91 | 1.68 | 6.59 | 6.55 | 3.27 | 5.58 | 5.42 | 5.89 | 0.0541 | 1.95 |  | 7.74 | 5.14 | -0.0279 | 4.9 | 3.81 | 0.79 |  |
| CAAAATAGGTCACAGAGGTCAAAGTCCGTGCGTA |  | 7.45 | 2.61 | 9.92 | 8.39 | 6.56 | 8.55 | 7.62 | 8.25 | 1.23 | 4.67 | 6.99 | 10.7 | 7.81 | 1.88 |  | 5.93 | 1.92 |  |
| CAAACTAGGTCAAGAGGTCAAAGTTCGCTTCCCG | 6.59 | 6.51 | 2.33 |  | 9.13 | 7.44 | 10.1 | 8.34 | 8.83 | 5.91 | 10.9 |  | 5.01 |  | 4.53 | 5.51 | 5.71 | 3.82 |  |
| ATCGAAAGGTCAACGAGGTGAGTATACACCGTTT |  | 4.35 | 3.41 | 8.38 | 7.87 | 5.13 | 7.2 | 3.84 | 5.68 | 3.38 | 5.17 | 6 | 5.16 | 6.61 | 3.85 |  | 5.51 | 2.78 |  |
| TGTCAAAGTTCAAAGGTGACGTAAGTATCCACAC | 6.41 | 4.7 | 1.8 | 9.47 | 7.89 | 6.06 | 7.61 | 0.732 | 5.07 | 1.53 | 5.33 | 6.34 | 5.43 |  | 2.52 | 5.36 | 4.05 | 1.7 |  |
| CCTGCTAGGTCATGGTCAGCGAATCTACAGTATG | 2.19 | -0.0156 | -0.255 | 2.7 | 2.69 | 0.687 | 1.77 | 4.64 | 3.76 | -0.639 | 2 | 1.18 | -0.875 | 2.26 | -0.334 | 4.09 | 3.29 | -0.0271 |  |
| CAAACCAGGTCAAGAGGTCAAAGTCCGCTTCCCG | 6.66 | 6.64 | 1.8 | 8.56 | 7.51 | 5.51 | 7.2 | 5.93 | 6.81 | 3.15 | 8.14 |  | 3.35 | 8.42 | 3.47 | 5.6 | 5.59 | 3.85 |  |
| GCTTACAGGTCAAAGGTTATAGCATGAATAGAAT |  | 2.63 | 1.4 | 11.5 | 9.51 | 8.9 | 10.5 | 5.27 | 6.3 | 3.43 | 3.21 | 6.17 | 0.923 | 7.96 | 0.992 | 4.93 | 3.69 | 2.55 | 7.1 |
| CGTCCAAGGTCACGGTCAGTGAAAGAGACTCGAA | 6.12 | 0.892 | 0.155 | 7.75 | 7.26 | 4.16 | 6.37 | 4.83 | 5.66 | 0.958 | 4.68 | 4.93 | 0.843 | 6.25 | 2.14 |  | 4.71 | 1.95 |  |
| CGTCCAAGGTCAAAGGTCATTGAAGAGATGACGG |  | 6.32 | 3.11 |  | 10 | 9.22 | 11.6 | 4.6 | 6.27 | 0.832 | 5.55 |  | 4.59 |  | 5.35 | 6.2 | 5.63 | 2.57 | 7.33 |
| ATATGTAGGTTAGCTGGGGTCATTCACACTAGGC | 5.86 | 3.53 | 1.66 | 5.47 | 5.14 | 2.95 | 4.69 | 6.87 | 6.11 | 2.29 | 3.1 | 6.36 | 4.2 | 5.41 | 1.89 | 2.85 | 3.87 | 2.75 |  |
| CGAACTAGGTCGCCAGGACAGTGAAGAGGTTGGA | 0.158 | -0.593 | -0.928 | 2.71 | 2.49 | 0.111 | 1.62 | 5.94 | 5.49 | -0.449 | -0.09 | -0.103 | -0.264 | 0.141 | -0.715 | 1.48 | 1.04 |  |  |
| CAAACAAGGTCACCGGAAGGTCAAAGTCCGCATG |  | 6.36 | 2.43 | 8.84 | 7.81 | 4.78 | 7.17 | 5.54 | 6.66 | 3.51 | 10.2 |  | 4.84 |  | 5.98 |  | 5.88 | 3.88 | 6.58 |
| TAGCCTAGTTCATTCAGGGGCCAGTATAGAAAGC | 0.593 | 0.155 | 0.584 | 0.203 | 0.273 | -0.157 | 0.0192 | 1.65 | 1.45 | 0.583 | 0.283 | 1.29 | 0.885 | 0.991 | -0.411 | 1.72 | 1.64 | -0.019 |  |
| CTATGTAGGTTAAGGGAGTCATTCAGTTTGAAAG | 0.682 | -0.134 |  | 4.76 | 4.4 | 1.9 | 3.53 | 6.9 | 6.74 |  | 0.863 |  | 0.389 | 0.462 | 0.236 | 0.814 | 0.609 |  | 3.21 |
| GCTGCGAGGTCAACTGATGGTCAGCTAAAGCTCG | 5.87 | 1.54 | 1.67 | 6.28 | 6.33 | 2.91 | 5.05 | 3.65 | 4.26 | -0.29 | 3.57 | 5.49 | 0.673 | 5.93 | 0.38 |  | 4.83 | 0.48 |  |
